Key:
[1] = target: T1, Ephrin type-A receptor 3 (Homo sapiens) (UniProt P29320); settings: at 10 µM
T1 sequence (whole entry): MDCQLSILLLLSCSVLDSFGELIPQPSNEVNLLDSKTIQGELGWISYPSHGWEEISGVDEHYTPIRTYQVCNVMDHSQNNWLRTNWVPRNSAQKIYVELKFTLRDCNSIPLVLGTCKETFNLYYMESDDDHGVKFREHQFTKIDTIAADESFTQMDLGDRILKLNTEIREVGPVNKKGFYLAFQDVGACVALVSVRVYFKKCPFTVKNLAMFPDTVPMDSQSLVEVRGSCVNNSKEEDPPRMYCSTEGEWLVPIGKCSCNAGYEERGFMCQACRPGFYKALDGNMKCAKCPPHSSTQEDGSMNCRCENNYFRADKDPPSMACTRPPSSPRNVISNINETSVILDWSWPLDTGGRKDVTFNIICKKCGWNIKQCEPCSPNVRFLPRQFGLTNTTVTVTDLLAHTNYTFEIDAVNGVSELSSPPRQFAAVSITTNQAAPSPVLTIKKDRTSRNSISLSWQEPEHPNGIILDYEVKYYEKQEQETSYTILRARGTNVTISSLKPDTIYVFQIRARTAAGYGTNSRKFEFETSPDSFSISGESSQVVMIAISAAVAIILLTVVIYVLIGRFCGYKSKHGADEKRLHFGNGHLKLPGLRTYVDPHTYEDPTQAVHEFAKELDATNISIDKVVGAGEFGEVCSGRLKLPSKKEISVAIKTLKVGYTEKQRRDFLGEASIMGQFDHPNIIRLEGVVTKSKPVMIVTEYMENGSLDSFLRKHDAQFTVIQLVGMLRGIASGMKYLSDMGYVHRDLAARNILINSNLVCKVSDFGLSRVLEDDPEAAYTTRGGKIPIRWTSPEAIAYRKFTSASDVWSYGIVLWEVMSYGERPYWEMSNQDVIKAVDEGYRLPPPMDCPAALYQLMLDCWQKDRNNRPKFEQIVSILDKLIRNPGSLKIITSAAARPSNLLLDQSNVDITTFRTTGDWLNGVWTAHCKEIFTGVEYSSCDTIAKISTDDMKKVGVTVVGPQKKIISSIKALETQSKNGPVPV

[2] = target: Ephrin type-A receptor 4 (Homo sapiens) (UniProt P54764); settings: at 10 µM
Ephrin type-A receptor 4 (Homo sapiens), sequence (P54764 whole entry): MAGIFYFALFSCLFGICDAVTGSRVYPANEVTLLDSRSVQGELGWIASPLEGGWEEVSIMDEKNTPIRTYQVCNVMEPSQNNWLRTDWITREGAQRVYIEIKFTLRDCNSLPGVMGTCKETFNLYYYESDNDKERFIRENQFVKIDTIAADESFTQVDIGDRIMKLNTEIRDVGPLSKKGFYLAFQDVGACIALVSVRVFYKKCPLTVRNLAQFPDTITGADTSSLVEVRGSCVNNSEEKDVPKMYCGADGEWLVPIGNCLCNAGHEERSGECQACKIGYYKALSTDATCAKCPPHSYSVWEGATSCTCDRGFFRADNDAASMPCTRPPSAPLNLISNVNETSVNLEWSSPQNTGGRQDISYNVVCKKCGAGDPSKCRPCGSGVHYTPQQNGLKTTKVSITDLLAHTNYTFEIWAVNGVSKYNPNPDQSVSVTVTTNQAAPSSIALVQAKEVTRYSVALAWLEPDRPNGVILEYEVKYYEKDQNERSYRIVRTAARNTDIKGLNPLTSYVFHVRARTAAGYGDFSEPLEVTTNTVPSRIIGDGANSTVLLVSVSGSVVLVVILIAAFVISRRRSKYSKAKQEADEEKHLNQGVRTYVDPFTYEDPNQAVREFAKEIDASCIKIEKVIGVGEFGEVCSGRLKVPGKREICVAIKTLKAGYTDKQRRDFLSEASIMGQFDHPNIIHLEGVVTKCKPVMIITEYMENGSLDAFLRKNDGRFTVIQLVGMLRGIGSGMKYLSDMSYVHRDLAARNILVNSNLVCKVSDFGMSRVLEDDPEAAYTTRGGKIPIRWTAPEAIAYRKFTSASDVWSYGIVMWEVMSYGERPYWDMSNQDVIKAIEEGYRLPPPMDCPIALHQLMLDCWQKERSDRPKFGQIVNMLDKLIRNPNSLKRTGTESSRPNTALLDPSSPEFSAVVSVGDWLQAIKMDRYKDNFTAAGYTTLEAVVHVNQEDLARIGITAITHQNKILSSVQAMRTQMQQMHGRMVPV

[3] = target: Ephrin type-A receptor 5 (Homo sapiens) (UniProt P54756); settings: at 1 µM
Ephrin type-A receptor 5 (Homo sapiens), sequence (P54756 whole entry): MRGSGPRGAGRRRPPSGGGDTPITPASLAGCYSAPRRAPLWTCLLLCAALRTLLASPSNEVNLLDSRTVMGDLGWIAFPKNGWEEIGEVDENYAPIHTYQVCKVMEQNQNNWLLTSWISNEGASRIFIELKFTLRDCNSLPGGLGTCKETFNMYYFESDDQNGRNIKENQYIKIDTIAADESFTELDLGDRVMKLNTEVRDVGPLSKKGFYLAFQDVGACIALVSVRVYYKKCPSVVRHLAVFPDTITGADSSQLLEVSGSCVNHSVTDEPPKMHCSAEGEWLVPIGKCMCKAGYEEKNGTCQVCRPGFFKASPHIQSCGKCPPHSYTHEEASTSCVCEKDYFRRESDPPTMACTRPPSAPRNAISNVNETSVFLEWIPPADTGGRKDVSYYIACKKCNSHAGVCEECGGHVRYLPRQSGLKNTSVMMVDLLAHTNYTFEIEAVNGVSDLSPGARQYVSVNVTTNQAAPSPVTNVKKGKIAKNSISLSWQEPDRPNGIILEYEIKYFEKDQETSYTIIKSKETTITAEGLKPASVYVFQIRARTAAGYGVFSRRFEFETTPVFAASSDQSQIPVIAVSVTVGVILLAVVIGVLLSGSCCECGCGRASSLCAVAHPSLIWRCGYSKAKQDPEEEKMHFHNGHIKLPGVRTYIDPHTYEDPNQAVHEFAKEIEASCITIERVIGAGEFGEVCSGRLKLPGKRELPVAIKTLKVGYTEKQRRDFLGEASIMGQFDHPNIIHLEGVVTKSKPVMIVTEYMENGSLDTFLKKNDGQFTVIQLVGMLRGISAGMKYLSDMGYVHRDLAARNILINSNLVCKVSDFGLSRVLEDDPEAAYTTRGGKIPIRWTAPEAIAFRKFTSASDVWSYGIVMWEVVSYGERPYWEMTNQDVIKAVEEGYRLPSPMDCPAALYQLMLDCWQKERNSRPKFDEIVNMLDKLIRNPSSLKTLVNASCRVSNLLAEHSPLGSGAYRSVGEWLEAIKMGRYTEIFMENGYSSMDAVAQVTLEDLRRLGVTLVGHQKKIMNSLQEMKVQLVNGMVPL

[4] = target: Ephrin type-A receptor 5 (Homo sapiens) (UniProt P54756); settings: at 10 µM
[5] = target: Ephrin type-A receptor 7 (Homo sapiens) (UniProt Q15375); settings: at 1 µM
Ephrin type-A receptor 7 (Homo sapiens), sequence (Q15375 28-998 limits assumed): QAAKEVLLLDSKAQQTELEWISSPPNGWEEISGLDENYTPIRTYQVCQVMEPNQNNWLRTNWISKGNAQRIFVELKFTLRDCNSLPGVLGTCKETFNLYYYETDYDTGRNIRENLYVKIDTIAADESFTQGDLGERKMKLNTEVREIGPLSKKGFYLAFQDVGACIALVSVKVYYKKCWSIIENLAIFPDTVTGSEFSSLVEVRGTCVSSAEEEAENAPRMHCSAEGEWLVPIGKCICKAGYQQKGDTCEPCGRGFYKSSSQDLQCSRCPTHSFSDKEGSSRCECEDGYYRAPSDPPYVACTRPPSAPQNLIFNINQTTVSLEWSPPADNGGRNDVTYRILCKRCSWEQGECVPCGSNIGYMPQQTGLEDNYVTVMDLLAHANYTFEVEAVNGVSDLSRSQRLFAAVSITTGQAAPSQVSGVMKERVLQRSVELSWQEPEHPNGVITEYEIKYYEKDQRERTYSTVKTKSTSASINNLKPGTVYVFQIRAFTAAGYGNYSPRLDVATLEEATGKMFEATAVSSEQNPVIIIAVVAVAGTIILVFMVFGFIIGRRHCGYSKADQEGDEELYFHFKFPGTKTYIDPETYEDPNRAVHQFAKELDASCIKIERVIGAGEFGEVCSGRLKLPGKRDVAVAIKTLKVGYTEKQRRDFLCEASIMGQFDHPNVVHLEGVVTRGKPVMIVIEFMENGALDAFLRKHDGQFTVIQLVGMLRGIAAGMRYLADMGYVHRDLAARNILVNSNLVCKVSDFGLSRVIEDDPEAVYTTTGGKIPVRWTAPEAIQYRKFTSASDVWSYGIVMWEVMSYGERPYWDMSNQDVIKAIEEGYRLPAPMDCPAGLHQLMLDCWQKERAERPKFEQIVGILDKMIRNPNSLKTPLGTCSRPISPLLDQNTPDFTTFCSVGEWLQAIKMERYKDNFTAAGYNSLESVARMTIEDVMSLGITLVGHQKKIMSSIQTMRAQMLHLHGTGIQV

[6] = target: Ephrin type-A receptor 7 (Homo sapiens) (UniProt Q15375); settings: at 10 µM
[7] = target: T2, Ephrin type-A receptor 8 (Homo sapiens) (UniProt P29322); settings: at 1 µM
T2 sequence (whole entry): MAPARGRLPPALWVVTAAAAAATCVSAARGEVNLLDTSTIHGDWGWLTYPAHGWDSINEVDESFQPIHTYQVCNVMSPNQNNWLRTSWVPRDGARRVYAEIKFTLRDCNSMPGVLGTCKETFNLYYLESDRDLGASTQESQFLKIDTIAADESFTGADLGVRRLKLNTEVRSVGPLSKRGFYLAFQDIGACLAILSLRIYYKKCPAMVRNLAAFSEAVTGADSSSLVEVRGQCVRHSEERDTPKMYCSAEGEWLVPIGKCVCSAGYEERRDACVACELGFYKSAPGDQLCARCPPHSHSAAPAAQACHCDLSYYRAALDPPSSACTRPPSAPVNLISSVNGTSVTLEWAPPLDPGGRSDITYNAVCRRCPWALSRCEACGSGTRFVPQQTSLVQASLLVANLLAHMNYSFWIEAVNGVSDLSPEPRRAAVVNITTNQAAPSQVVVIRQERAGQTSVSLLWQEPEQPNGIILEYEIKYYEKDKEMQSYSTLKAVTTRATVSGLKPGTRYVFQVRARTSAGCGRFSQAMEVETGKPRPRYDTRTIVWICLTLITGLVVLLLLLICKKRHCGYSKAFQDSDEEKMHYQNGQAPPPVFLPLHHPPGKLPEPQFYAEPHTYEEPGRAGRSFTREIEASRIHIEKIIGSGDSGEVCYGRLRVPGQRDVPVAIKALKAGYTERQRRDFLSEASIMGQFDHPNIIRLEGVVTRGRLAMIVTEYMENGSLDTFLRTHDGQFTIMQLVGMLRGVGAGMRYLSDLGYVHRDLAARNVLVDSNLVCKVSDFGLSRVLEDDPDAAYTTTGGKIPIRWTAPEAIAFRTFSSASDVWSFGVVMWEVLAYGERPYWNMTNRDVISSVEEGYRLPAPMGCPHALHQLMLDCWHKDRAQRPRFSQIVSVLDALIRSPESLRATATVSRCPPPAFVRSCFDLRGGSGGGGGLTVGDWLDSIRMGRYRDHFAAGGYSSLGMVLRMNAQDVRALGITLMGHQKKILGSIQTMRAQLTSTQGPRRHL

[8] = target: T2, Ephrin type-A receptor 8 (Homo sapiens); settings: at 10 µM
[9] = target: T3, Ephrin type-B receptor 1 (Homo sapiens) (UniProt P54762); settings: at 1 µM
T3 sequence (whole entry): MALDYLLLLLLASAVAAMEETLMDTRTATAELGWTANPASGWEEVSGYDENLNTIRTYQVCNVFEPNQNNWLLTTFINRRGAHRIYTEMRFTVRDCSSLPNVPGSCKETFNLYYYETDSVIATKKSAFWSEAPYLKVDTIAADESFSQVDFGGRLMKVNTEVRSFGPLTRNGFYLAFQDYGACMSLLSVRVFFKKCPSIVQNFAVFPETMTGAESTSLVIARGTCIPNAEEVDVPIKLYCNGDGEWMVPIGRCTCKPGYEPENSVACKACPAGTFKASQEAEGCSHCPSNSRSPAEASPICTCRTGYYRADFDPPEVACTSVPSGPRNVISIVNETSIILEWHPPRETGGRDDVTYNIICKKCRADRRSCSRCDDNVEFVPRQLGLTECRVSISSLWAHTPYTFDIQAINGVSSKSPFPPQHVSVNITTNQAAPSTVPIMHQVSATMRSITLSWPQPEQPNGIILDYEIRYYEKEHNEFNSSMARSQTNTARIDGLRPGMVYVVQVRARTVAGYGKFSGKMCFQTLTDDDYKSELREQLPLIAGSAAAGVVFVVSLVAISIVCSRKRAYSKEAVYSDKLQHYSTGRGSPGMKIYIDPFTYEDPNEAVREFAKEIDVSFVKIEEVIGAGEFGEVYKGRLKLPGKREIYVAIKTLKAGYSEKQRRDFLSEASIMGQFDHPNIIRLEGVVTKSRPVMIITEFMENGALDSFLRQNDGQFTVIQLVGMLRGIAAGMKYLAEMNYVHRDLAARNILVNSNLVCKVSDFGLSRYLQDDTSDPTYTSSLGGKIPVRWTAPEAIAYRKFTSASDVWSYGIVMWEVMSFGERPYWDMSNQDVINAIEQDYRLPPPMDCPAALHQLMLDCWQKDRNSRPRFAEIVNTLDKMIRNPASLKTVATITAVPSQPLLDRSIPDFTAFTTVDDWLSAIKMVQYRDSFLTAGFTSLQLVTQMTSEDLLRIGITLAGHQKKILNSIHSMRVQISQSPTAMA

[10] = target: T3, Ephrin type-B receptor 1 (Homo sapiens); settings: at 10 µM
[11] = target: T4, Ephrin type-B receptor 3 (Homo sapiens) (UniProt P54753); settings: at 1 µM
T4 sequence (whole entry): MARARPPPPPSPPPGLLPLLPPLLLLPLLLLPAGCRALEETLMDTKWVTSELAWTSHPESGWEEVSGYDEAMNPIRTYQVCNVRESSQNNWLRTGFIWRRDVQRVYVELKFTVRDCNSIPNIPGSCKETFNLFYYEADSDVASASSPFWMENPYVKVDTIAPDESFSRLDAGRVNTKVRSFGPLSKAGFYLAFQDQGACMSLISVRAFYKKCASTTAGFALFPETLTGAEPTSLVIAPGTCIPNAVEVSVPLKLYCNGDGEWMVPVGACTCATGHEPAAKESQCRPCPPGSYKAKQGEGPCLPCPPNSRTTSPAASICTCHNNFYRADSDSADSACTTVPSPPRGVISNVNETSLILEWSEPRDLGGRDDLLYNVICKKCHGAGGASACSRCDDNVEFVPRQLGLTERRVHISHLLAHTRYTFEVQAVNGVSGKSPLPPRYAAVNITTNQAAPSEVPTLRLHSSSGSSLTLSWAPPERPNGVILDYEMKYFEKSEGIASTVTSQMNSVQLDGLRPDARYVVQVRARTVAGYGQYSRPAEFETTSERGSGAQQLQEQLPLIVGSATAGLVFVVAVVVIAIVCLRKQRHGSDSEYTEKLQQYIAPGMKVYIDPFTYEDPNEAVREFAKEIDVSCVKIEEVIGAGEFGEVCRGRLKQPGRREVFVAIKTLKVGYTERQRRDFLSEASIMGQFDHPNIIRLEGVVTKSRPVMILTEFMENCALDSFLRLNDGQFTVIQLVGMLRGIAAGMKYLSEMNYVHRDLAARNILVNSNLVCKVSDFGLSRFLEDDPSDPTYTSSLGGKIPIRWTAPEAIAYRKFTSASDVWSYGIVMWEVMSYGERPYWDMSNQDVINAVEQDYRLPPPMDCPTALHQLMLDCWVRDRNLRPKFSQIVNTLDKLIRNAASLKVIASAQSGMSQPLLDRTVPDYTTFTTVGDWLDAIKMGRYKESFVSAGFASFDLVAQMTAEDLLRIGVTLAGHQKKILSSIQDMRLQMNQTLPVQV

[12] = target: T4, Ephrin type-B receptor 3 (Homo sapiens); settings: at 10 µM
[13] = target: T5, Ephrin type-B receptor 4 (Homo sapiens) (UniProt P54760); settings: at 1 µM
T5 sequence (whole entry): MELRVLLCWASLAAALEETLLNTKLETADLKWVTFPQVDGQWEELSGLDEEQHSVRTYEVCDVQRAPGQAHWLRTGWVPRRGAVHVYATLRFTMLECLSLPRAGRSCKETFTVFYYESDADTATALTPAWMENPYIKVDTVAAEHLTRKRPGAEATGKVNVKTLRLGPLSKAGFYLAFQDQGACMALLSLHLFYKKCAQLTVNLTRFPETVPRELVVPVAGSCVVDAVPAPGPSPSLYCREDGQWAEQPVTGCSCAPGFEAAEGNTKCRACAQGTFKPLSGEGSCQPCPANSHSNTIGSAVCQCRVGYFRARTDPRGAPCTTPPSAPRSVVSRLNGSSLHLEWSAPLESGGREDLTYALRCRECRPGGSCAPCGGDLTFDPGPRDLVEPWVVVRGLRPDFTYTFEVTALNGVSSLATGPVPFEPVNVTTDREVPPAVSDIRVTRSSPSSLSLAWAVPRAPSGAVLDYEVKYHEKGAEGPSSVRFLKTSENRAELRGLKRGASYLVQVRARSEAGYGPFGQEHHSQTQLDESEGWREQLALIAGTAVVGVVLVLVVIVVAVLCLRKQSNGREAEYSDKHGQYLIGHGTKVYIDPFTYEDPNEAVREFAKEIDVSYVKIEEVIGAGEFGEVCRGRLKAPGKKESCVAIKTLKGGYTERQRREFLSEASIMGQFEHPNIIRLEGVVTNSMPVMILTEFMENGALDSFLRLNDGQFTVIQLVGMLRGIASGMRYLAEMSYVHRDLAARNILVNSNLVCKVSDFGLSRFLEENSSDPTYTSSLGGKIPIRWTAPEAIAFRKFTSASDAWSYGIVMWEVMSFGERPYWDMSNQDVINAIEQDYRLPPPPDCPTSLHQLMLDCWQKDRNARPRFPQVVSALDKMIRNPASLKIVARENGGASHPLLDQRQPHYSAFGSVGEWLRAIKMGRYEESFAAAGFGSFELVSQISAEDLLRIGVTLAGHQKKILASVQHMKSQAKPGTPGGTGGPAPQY

[14] = target: T5, Ephrin type-B receptor 4 (Homo sapiens); settings: at 10 µM
[15] = target: Receptor tyrosine-protein kinase erbB-4 (Homo sapiens) (UniProt Q15303); settings: at 1 µM
Receptor tyrosine-protein kinase erbB-4 (Homo sapiens), sequence (Q15303 whole entry): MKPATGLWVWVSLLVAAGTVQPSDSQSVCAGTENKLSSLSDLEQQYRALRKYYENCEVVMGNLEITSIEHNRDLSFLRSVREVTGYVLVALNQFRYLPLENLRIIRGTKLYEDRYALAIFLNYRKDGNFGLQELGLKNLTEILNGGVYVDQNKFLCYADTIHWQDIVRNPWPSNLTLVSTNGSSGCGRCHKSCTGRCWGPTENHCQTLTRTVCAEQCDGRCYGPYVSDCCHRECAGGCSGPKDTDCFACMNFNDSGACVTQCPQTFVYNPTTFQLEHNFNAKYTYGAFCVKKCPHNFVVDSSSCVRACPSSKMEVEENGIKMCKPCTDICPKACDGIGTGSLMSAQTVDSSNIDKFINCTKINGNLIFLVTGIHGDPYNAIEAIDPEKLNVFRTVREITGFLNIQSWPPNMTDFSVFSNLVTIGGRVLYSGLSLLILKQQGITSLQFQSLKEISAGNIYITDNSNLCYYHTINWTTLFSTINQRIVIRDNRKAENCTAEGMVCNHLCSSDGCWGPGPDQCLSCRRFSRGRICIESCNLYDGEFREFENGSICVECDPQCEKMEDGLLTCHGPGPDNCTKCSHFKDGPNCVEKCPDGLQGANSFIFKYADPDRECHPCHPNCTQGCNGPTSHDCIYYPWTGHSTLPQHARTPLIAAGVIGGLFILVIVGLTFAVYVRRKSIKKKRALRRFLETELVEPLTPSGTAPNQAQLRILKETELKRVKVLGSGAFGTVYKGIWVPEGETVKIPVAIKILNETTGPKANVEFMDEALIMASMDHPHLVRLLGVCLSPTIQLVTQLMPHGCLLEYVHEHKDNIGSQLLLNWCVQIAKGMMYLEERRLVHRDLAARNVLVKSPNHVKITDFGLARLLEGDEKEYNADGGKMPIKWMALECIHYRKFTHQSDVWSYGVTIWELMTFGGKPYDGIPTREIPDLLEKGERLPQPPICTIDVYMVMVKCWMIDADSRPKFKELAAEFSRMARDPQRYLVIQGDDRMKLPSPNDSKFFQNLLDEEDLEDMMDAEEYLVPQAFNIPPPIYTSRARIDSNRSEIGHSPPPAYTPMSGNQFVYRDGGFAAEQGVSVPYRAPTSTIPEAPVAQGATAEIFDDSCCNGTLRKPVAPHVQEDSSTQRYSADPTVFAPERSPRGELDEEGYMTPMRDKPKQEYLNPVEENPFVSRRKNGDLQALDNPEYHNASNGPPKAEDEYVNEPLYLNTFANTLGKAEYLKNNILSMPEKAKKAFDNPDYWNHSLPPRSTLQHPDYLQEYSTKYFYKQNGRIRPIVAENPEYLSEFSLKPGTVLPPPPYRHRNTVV

[16] = target: Receptor tyrosine-protein kinase erbB-4 (Homo sapiens) (UniProt Q15303); settings: at 10 µM

`c1ccc(-c2n[nH]cc2-c2ccnc3ccccc23)nc1` showed a residual activity [1] of 78%, a residual activity [2] of 103% and a residual activity [3] of 109%. It also gave a residual activity [4] of 103%, a residual activity [5] of 94% and a residual activity [6] of 91%. The residual activity [7] was 95%, the residual activity [8] was 97% and the residual activity [9] was 104%. The residual activity [10] was 105%, the residual activity [11] was 102% (inactive) and the residual activity [12] was 137%. The residual activity [13] was 109%, the residual activity [14] was 105% and the residual activity [15] was 98%. For the same compound, the residual activity [16] was 98%.

— ChEMBL document CHEMBL2218924, “A broad activity screen in support of a chemogenomic map for kinase signalling research and drug discovery” (Biochem J, 2013)
